Calls of active or inactive are those of the source. Calls come from the whole dose curve; as a rule, active = well fitted activation curve with a large enough effect; inconclusive = small, poorly fitted or top-dose-only effect; inactive = no such curve, though single readings can be large or run the other way.
Biological target: Cytochrome P450 3A4 (Homo sapiens) (UniProt P08684)
Experiment: qHTS Assay for Activators of Cytochrome P450 3A4 (AID 885); note: nearly all actives have a fitted effect of over 65% in size
Details: recombinant CYP3A4, Luciferin-PPXE luminescence, 60 min; series mostly up to 57.1 µM
How it was run: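 Luminescent readout of luciferin formed from 25 uM Luciferin-PPXE (KM level) by 20 nM CYP3A4 in 200 mM KPO4, with 60 min NADPH-driven reaction at room temperature after 10 min compound exposure. Ketoconazole (57 uM) defined 100% inhibition.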

Sequence of Cytochrome P450 3A4 (Homo sapiens) (P08684 whole entry, looked up): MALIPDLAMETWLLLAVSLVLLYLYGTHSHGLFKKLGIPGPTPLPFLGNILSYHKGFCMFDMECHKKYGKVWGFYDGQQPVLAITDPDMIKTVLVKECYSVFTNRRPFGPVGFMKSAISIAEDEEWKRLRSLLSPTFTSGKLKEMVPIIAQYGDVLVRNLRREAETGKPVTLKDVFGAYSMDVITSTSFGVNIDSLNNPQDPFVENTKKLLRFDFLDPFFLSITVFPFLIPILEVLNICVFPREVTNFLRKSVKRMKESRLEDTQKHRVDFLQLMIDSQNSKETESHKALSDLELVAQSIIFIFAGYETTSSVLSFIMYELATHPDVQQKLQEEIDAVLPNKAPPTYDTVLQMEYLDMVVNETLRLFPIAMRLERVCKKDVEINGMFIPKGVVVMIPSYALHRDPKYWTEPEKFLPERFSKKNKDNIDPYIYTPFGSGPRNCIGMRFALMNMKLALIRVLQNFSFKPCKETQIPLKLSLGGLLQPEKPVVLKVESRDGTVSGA

Potency, inactive:
CC(C)CC1(C(=O)NCCc2c[nH]c3ccccc23)C=CCN1C(=O)c1ccccc1 (stereo not drawn), CC(Cc1ccccc1)C(=O)NCc1ccncc1 (stereo not drawn), CC(=O)N1[C@H](C)C=C[C@]1(Cc1ccccc1)C(=O)NCCN1CCOCC1, CNC(=O)[C@]1(C)C[C@H]1[C@H](NC(=O)[C@]1(C)C[C@H]1[C@H](NC(=O)OCc1ccccc1)c1ccccc1)c1ccccc1, COC(=O)N1CC=CC1(C)C(=O)NCc1cc(F)cc(C(F)(F)F)c1 (stereo not drawn), CC(C)NC(=O)[C@@H]1C[C@H]1[C@@H](NC(=O)OCc1ccccc1)c1ccccc1, CN(C)C(=O)[C@@H]1C[C@H]1[C@@H](NC(=O)OCc1ccccc1)c1ccccc1, CC1(C(=O)NCc2cc(F)cc(C(F)(F)F)c2)C=CC2(CCCCC2)N1C(=O)c1ccccc1 (stereo not drawn)

Reference: PubChem BioAssay (NCATS)
